From PubChem BioAssay (NCATS)
Results filed as inconclusive are left out. A call without a number means that no potency is given here. Values without a mark were called inactive. Activity calls are given as the source filed them. The call rests on the fitted dose curve; in most records, active means well fitted inhibition curve with a large enough effect; inconclusive means small, poorly fitted or top-dose-only effect; inactive means no such curve, though single readings can be large or run the other way.

experiment: Primary qHTS for inhibitors of La Crosse Virus (LACV) - induced cell death in SH-SY5Y cells (AID 1508616); details: SH-SY5Y LACV cytopathicity rescue, ATP luminescence, 6 d; series mostly up to 4.29 µM; activity change: at the top concentration;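 further: top concentration of the series differs between compounds; higher means more rescue of cells from virus-induced death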
Procedure, shortened: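 Cytopathicity rescue screen: compounds pinned onto SH-SY5Y cells, which are then infected with LACV (MOI 0.01) and held 6 days at 37C. Percent activity is scaled between infected DMSO control and uninfected DMSO control.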

Row | SMILES | activity change | Potency
1 | O=C(CCCN1CCC(O)(c2ccc(Cl)cc2)CC1)c1ccc(F)cc1 | -18.1% | 
2 | Cc1cn([C@H]2C=C[C@@H](CO)O2)c(=O)[nH]c1=O |  | inactive
3 | CCOC(=O)Nc1ccc(NCc2ccc(F)cc2)nc1N |  | inactive
4 | Clc1ccc2nsnc2c1NC1=NCCN1 |  | inactive
5 | O=C(c1ccc(F)cc1)C1CCN(CCn2c(=O)[nH]c3ccccc3c2=O)CC1 |  | inactive
6 | CC[C@@]1(O)C(=O)OCc2c1cc1n(c2=O)Cc2cc3c(CN(C)C)c(O)ccc3nc2-1 | -93.4% | 
7 | CN(C)CCCN1c2ccccc2CCc2ccc(Cl)cc21 |  | inactive
8 | C[C@](N)(Cc1ccc(O)c(O)c1)C(=O)O |  | inactive
9 | CC[N+](CC)(CC)CCOc1cccc(OCC[N+](CC)(CC)CC)c1OCC[N+](CC)(CC)CC |  | inactive
10 | NC(=O)NO |  | inactive
11 | Clc1ccc2c(c1)C(N1CCNCC1)=Nc1ccccc1O2 |  | inactive
12 | CC(CCc1ccc(O)cc1)NCCc1ccc(O)c(O)c1 (stereo not drawn) | -14% | 
13 | OCCN(CCO)c1nc(N2CCCCC2)c2nc(N(CCO)CCO)nc(N3CCCCC3)c2n1 |  | inactive
14 | COc1cc2nc(N(C)CCCNC(=O)C3CCCO3)nc(N)c2cc1OC (stereo not drawn) |  | inactive
15 | COc1ccc(C2CNC(=O)C2)cc1OC1CCCC1 (stereo not drawn) |  | inactive
16 | CN(Cc1cnc2nc(N)nc(N)c2n1)c1ccc(C(=O)N[C@@H](CCC(=O)O)C(=O)O)cc1 |  | inactive
17 | Nc1nc2c(ncn2COC(CO)CO)c(=O)[nH]1 |  | inactive

Row | SMILES | activity change | Potency
18 | O=c1[nH]cc(F)c(=O)[nH]1 | -4.44% | 
19 | Clc1ccc(C(c2ccccc2Cl)C(Cl)Cl)cc1 (stereo not drawn) |  | inactive
20 | NC(=O)OCC(COC(N)=O)c1ccccc1 |  | inactive
21 | Nc1ccn([C@H]2CC[C@@H](CO)O2)c(=O)n1 |  | inactive
22 | Nc1c2c(nc3ccccc13)CCCC2 |  | inactive
23 | CN1CCN(CCCN2c3ccccc3Sc3ccc(Cl)cc32)CC1 |  | inactive
24 | CN1CCN2c3ccccc3Cc3ccccc3C2C1 (stereo not drawn) |  | inactive
25 | CC(C)(C)C(=O)Oc1ccc(S(=O)(=O)Nc2ccccc2C(=O)NCC(=O)O)cc1 | -7.48% | 
26 | CC1COc2c(N3CCN(C)CC3)c(F)cc3c(=O)c(C(=O)O)cn1c23 (stereo not drawn) |  | inactive
27 | C[C@H]1c2cccc(O)c2C(O)=C2C(=O)[C@]3(O)C(O)=C(C(N)=O)C(=O)[C@@H](N(C)C)[C@@H]3[C@@H](O)[C@@H]21 |  | inactive
28 | COc1ccccc1OCCNCC(O)COc1cccc2[nH]c3ccccc3c12 (stereo not drawn) |  | inactive
29 | CCOC(=O)c1ncn2c1CN(C)C(=O)c1cc(F)ccc1-2 |  | inactive
30 | CCC1(C)CC(=O)NC1=O (stereo not drawn) |  | inactive
31 | Cc1ccc(C(=O)Nc2ccc(S(=O)(=O)O)c3cc(S(=O)(=O)O)cc(S(=O)(=O)O)c23)cc1NC(=O)c1cccc(NC(=O)Nc2cccc(C(=O)Nc3cc(C(=O)Nc4ccc(S(=O)(=O)O)c5cc(S(=O)(=O)O)cc(S(=O)(=O)O)c45)ccc3C)c2)c1 |  | inactive
32 | Nc1nnc(-c2cccc(Cl)c2Cl)c(N)n1 |  | inactive
33 | CCc1cccc2c3c([nH]c12)C(CC)(CC(=O)O)OCC3 (stereo not drawn) |  | inactive
